ADAM17 inh: inhibits human ADAM17; P78536; recombinant ADAM17, EDANS/DABCYL FRET peptide cleavage; inhibition, % at 6.95 µM; hit rate 0.83% among 370,000;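 active = inhibition above the mean of compounds lying between control limits plus 3 SD, set per campaign, cut at about 8.5% in these data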;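 also: 0% = DMSO-only wells as the low control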
PLCb3 inh: inhibitors of human phospholipase C beta3. hit rate 0.18% among 370,000. Purified PLC-beta3, fluorogenic substrate, fluorescence. AID 720704. inhibition, % at 12.2 µM; in the data active = inhibition above about 11%;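 also: 0% = median of compound wells on plate and 100% = full blocker control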
ADAM10 inh: inhibits human ADAM10; O14672; recombinant ADAM10, EDANS/DABCYL FRET peptide cleavage, 3 h; inhibition, % at 7 µM; hit rate 0.62% among 370,000; AID 720582;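 active = inhibition above a per-campaign cutoff equal to the mean of compounds falling between control-based bounds plus 3 SD, cut at about 20% in these data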;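 also: 0% = DMSO wells while the 100% control is not disclosed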
PLCg1 inh: inhibitors of human phospholipase C gamma1 | P19174 | inhibition, % at 12.2 µM | hit rate 0.84% among 370,000 | purified PLC-gamma1, fluorogenic substrate, fluorescence | AID 720700; in the data active = inhibition above about 9.5%
KLK7 zymogen act: activates the human kallikrein-7 zymogen | P49862 | purified proKLK7, EDANS-DABCYL substrate fluorescence; 100% is mature enzyme control, 0% vehicle | activation, % at 7 µM | hit rate 0.9% among 370,000 | AID 652039;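 active = activation above the mean of all tested compounds plus 3 SD, computed per campaign excluding outliers beyond control limits, cut at about 13% in these data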
ADAM10 confirm: human ADAM10 inhibition, confirmation; shares compounds with ADAM10 inh; inhibition, % at 6.95 µM; hit rate 1% among 2,100; ADAM10 QFRET peptide cleavage, EDANS fluorescence;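 active = inhibition above about 20% chosen separately for each screening run, limit read from the data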;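 also: 0% = DMSO wells and 100% = marimastat wells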
ADAM17 ctr: counter-screen for ADAM10 exosite inhibitors: inhibitors of human ADAM17. shares compounds with ADAM10 inh. ADAM17 QFRET peptide cleavage, EDANS fluorescence. inhibition, % at 6.95 µM. hit rate 0.5% among 2,100. AID 743214;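 active = mean triplicate inhibition above the solvent-only control wells' mean plus 3 SD, cut at about 12% in these data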;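 also: 0% = DMSO wells and 100% = marimastat wells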
ADAM10 ctr: counter-screen for ADAM17 exosite inhibitors: inhibitors of human ADAM10; AID 743256; inhibition, % at 6.95 µM; hit rate 47% among 2,900; recombinant ADAM10, EDANS/DABCYL FRET peptide cleavage, 3 h; shares compounds with ADAM17 inh;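 active = mean inhibition over the triplicate runs exceeds the activity threshold set in the earlier primary screen, cut at about 20% in these data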;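 also: 0% = DMSO wells and 100% = marimastat wells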
ADAM17 confirm: confirmation of inhibitors of human ADAM17; shares compounds with ADAM17 inh; recombinant ADAM17, EDANS/DABCYL QFRET peptide cleavage; inhibition, % at 6.95 µM; hit rate 65% among 2,900;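 active = mean inhibition across replicates above the hit cutoff set in the primary screen, cut at about 8.5% in these data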;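 also: 0% = DMSO wells and 100% = marimastat wells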
* marks the source's active call; other numbers are inactive results; / = no result given. Hits are enriched below; roughly 2.9% of the tested compounds scored in any of these assays.

SMILES	ADAM17 inh	PLCb3 inh	ADAM10 inh	PLCg1 inh	KLK7 zymogen act	ADAM10 confirm	ADAM17 ctr	ADAM10 ctr	ADAM17 confirm
COc1ccc(NC(=S)N2CCN(C(c3ccccc3)c3ccccc3)CC2)c(OC)c1	3.9	3.0	8.6	-3.5	-0.6	/	/	/	/
CCCCn1c(N)c(N(CC(C)C)C(=O)CCN2C(=O)C3CC=CCC3C2=O)c(=O)[nH]c1=O (stereo unspecified)	3.7	-1.5	-7.0	3.5	-0.7	/	/	/	/
N/C(=N\OC(=O)c1cccs1)c1cccnc1	1.6	3.6	9.3	3.0	-0.1	/	/	/	/
C=CCC[C@@H](Cc1ccc(F)cc1)C(=O)OC[C@H](Cc1c[nH]c2ccccc12)NC(=O)[C@H](CC=C)CC(=O)N(CCO)Cc1ccccc1	12.2*	0.7	20.6*	-0.1	-0.1	11.2	2.8	54.7*	26.6*
Cc1nc(SC2CC(=O)N(c3cc(Cl)cc(Cl)c3)C2=O)nc2c1CCCC2 (stereo unspecified)	10.3*	-2.4	34.2*	3.8	0.2	5.3	0.9	11.3	8.2
C[C@@H]1CN([C@H](C)CO)C(=O)c2cc(NC(=O)Nc3ccc(C(F)(F)F)cc3)ccc2O[C@H]1CN(C)S(=O)(=O)c1cccs1	13.0*	2.9	28.8*	2.9	0.1	3.8	1.5	48.8*	32.8*
COc1cc(OC)c([N+](=O)[O-])cc1/C=N/NC(=O)c1ccncc1	-4.0	5.2	2.8	3.4	-0.2	/	/	/	/
CCCn1c(SCC(=O)Nc2cc(C(=O)O)ccc2C)nc2sc3c(c2c1=O)CCC3	1.8	-8.0	1.8	-2.4	0.5	/	/	/	/
COc1ccccc1NS(=O)(=O)c1cc(NC(=O)c2cc(F)c(F)c(F)c2F)ccc1N1CCOCC1	8.8*	-6.0	22.0*	-5.9	-1.1	10.7	3.1	43.2*	27.6*
Cc1cccc(C)c1OCC(=O)N(Cc1ccc(Cl)cc1)C1CCS(=O)(=O)C1 (stereo unspecified)	9.2*	-3.7	20.2*	3.1	0.1	-1.5	0.0	-3.5	1.5
Cc1ccc(S(=O)(=O)N(C)CCCC(=O)N2CCOCC2)cc1	0.7	5.0	5.0	3.4	-0.3	/	/	/	/
CSc1cccc(NC(=O)CCCOc2ccc(Cl)cc2C)c1	19.0*	-0.9	31.1*	1.8	-0.9	14.3	5.5	38.0*	18.6*
CC(O/N=C/c1ccccc1OC(F)F)C(=O)Nc1cccc(S(=O)(=O)N2CCOCC2)c1 (stereo unspecified)	10.1*	-0.7	19.8*	2.4	1.4	0.2	0.5	7.0	2.8
Cc1ccc2nc(NC(=O)CN(C)S(=O)(=O)c3ccc(Br)s3)sc2c1	10.3*	-2.3	24.4*	4.2	0.0	6.7	2.5	25.3*	15.4*
Cc1ccc(OCC(O)Cn2c(=N)n(Cc3ccccc3)c3ccccc32)cc1 (stereo unspecified)	-0.1	2.0	-0.2	2.5	0.2	/	/	/	/
CCCNC(=O)C(Cc1ccc(OC)cc1)NC(=O)c1ccc(C#N)cc1 (stereo unspecified)	-3.2	1.2	-6.5	0.5	-0.1	/	/	/	/
COc1cccc(C(=O)NC(=S)Nc2ccc(N3CCCC3)cc2)c1	12.5*	-2.2	32.2*	-2.2	0.2	5.7	2.0	14.2	10.8*
COc1ccc(N(CC(O)Cn2c3ccccc3c3ccccc32)S(=O)(=O)c2ccccc2)cc1 (stereo unspecified)	13.1*	-15.2	31.3*	-12.8	-5.0	191.1*	41.1*	-2.9	12.4*
Cc1ccc2c(c1)[C@H]1[C@H](CO2)[C@H](c2ccccc2)[C@]2(C)C(=O)N(CC3CCCO3)CC(=O)N12 (stereo partly specified)	-0.6	0.5	3.7	1.6	-0.1	/	/	/	/
Cc1cc(C)c(CSc2ncc(-c3ccc([N+](=O)[O-])cc3)[nH]2)c(C)c1	11.0*	-55.9	34.4*	-47.3	0.0	12.0	4.0	41.1*	23.3*
COc1ccc(NC(=O)c2cccc(Oc3ccc([N+](=O)[O-])cc3Cl)c2)cc1	10.4*	2.2	21.7*	3.0	0.0	8.0	3.0	30.4*	17.8*
Cc1ccc(-c2csc(C(C)(O)c3cccc(F)c3)n2)cc1C (stereo unspecified)	3.9	-2.2	12.9	-0.9	0.5	/	/	/	/
O=C1OC(c2ccc(Cl)cc2)=C/C1=C/c1cccnc1	-5.3	-9.0	0.9	-2.4	0.1	/	/	/	/
CNC(=S)NNC(=O)c1sc2cc(C(F)(F)F)cnc2c1-c1ccccn1	-60.8	-58.7	-191.8	-52.2	8.0	/	/	/	/
COc1cc(OC)c2c(N)c(C#N)c(C(F)(F)C(F)(F)F)nc2c1	-41.2	-36.0	-122.7	-32.2	-1.1	/	/	/	/
SMILES	ADAM17 inh	PLCb3 inh	ADAM10 inh	PLCg1 inh	KLK7 zymogen act	ADAM10 confirm	ADAM17 ctr	ADAM10 ctr	ADAM17 confirm
Cc1ccc(Cn2c(SCc3cccnc3)nc3c2c(=O)n(C)c(=O)n3C)cc1	-5.0	-2.8	7.4	-1.0	0.7	/	/	/	/
CC(=O)Nc1ccccc1N(CC(O)Cn1c2ccccc2c2ccccc21)S(=O)(=O)c1ccc(C)cc1 (stereo unspecified)	12.9*	1.6	24.9*	2.5	-0.2	10.1	3.6	37.7*	23.3*
CC(=O)O[C@@H]1C=C[C@@H](C#Cc2ccc(C(C)(C)C)cc2)O[C@@H]1COC(=O)Nc1ccccc1	13.3*	6.9	13.1	2.4	0.2	/	/	29.3*	12.7*
O=C1CC(=O)N(CCc2ccccc2)C(=O)N1CCc1ccccc1	12.9*	-1.6	23.6*	3.0	1.6	4.9	1.6	24.9*	9.9*
CCCc1cc(=O)[nH]c(SCc2cc(=O)oc3cc(C)c(C(C)C)cc23)n1	-1.1	3.6	-0.8	0.4	-0.4	/	/	/	/
Cc1cccc(-n2ncc3c(NCc4cccs4)ncnc32)c1	12.0*	8.7	23.4*	3.0	-0.1	2.6	0.5	12.3	9.6*
C#CCN(C(=O)c1ccc(OC)c(OC2CCN(C(C)C)CC2)c1)C1CCCCC1	1.7	-1.5	-12.3	-0.3	-0.1	/	/	/	/
O=C(c1cnccn1)N1CCN(c2ccccc2)CC1	-4.6	1.4	-2.0	-1.2	-0.5	/	/	/	/
Cc1ccnc(SCC(=O)Nc2c(C)n(C)n(-c3ccccc3)c2=O)n1	-0.5	-0.8	-1.5	3.4	-0.1	/	/	/	/
